Source: PubChem BioAssay (National Center for Advancing Translational Sciences (NCATS))
A selection: hits, their analogues and other compounds. The true share with any hit is near 0.4%.
FMDV FLuc – Primary qHTS Assay for Foot and Mouth Disease Virus Antivirals against NCGC Sytravon and CBC Compound Libraries: Firefly Luciferase Signal; FMDV antiviral cell assay, firefly luciferase signal; Potency, µM (top dose mostly 57.5 µM), most hits filed as inhibitors; 120,000 compounds, 0.23% hits; note: nearly all actives have a fitted effect of over 60% in size
FMDV RLuc – Primary qHTS Assay for Foot and Mouth Disease Virus Antivirals against NCGC Sytravon and CBC Compound Libraries: Renilla Luciferase Signal; FMDV replicon cells, Renilla luciferase signal; Potency, µM (top dose mostly 57.5 µM), actives largely listed as inhibitors; 120,000 compounds, 0.32% hits; AID 1745857, 2022; note: nearly all actives have a fitted effect of over 55% in size
Numbers stand for hits; n = inactive; u = inconclusive; [ ] = remark or other dose. Calls come from the whole dose curve.

SMILES	FMDV FLuc	FMDV RLuc
CCOC(=O)Cn1nc(C)c(NC(=O)COc2ccccc2)c1C	n	n
CCc1c(C)sc2c1CCN(Cc1ccccc1)C2c1ccccc1 (configuration not stated)	u	13µM
Cc1ccc2c(CN3CCN(C(=O)c4cccc(F)c4)CC3)cc(=O)oc2c1	n	n
Cn1c(=O)c2c(nc(NCc3ccco3)n2Cc2ccccc2)n(C)c1=O	16µM	u
CCc1ccc(-c2noc(Cn3cnc4c(nnn4Cc4ccccc4)c3=O)n2)cc1	n	n
O=C(Nc1cccc(S(=O)(=O)N2CCOCC2)c1)c1ccc(OCc2cn3ccccc3n2)cc1	32µM	u
COc1ccc2oc(=O)cc(CN(C)Cc3ccc(C)cc3)c2c1	u	35µM
Cc1nc2cc(NC(=O)c3cccc(C)c3C)ccc2o1	n	n
CCc1cccc(C)c1NC(=O)CCn1c(=O)n(CC)c2ccccc21	n	n
CCc1ccc(/C=C(/C#N)C(=O)Nc2ccc(N3CCOCC3)cc2)cc1	n	n
CCOc1ccc(N2C(=O)c3cccnc3C2Nc2ccc(C)cc2C)cc1 (configuration not stated)	n	n
Cc1ccc(CNc2c(C)c(C)nc3nncn23)cc1	2.2µM	2µM
CN1CCN(C(C(=O)O)c2cn(CCC(=O)O)c3ccc(Br)cc23)CC1 (configuration not stated)	n	n
Cc1ccc(NCc2cc3ccccc3[nH]c2=O)cc1C	n	n
CN(C)c1ccc(CNC(=O)Cn2c(=O)oc3cc(S(=O)(=O)N4CCCCCC4)ccc32)cc1	u	20µM
O=C(/C=C/c1ccc(Cl)cc1)c1ccccc1O	n	n
COc1ccccc1Nc1nc2ccccc2nc1NS(=O)(=O)c1ccc(Cl)s1	n	n
Cn1c(=O)c2c(nc(NCCO)n2Cc2cccc(C(F)(F)F)c2)n(C)c1=O	u	10µM
CC(=O)Nc1ccc(S(=O)(=O)N2CCCCCC2c2ccc(C)s2)cc1 (configuration not stated)	n	n
CCC1CCC(N(C(=O)Cc2nc(-c3cccs3)oc2C)C2CC2)CC1 (configuration not stated)	35µM	n
O=C(Nc1ccc2ccccc2n1)c1ccc(S(=O)(=O)N2CCCCC2)cc1	u	32µM
Cc1nsc(N)c1C(=O)OCc1csc(-c2ccccc2)n1	n	1.8µM
Cc1ccc(S(=O)(=O)N2CCN(Cc3csc(C)n3)CC2)c(Br)c1	n	n
CCn1c(COc2ccccc2Cl)nnc1SCc1cc(=O)c2cc(C(N)=O)ccc2[nH]1	n	n
CC1CCN(CCC(=O)N(CC#N)CC#N)c2ccccc21 (configuration not stated)	n	n
SMILES	FMDV FLuc	FMDV RLuc
CC1=C2C(=O)CC(c3ccc(Cl)cc3)CC2=Nc2ccccc2N1 (configuration not stated)	8.9µM	10µM
CN(C)S(=O)(=O)c1ccc(C(=O)OCc2csc(-c3ccccc3)n2)cc1	n	n
CCc1c(C)sc(NC(=O)c2c(F)c(F)c(F)c(F)c2F)c1C#N	n	n
COc1ccc(N2CCN(C(=O)CCc3c(C)nc4cc(-c5cccc(F)c5)nn4c3C)CC2)cc1	25µM	n
O=C(Nc1ccc(-n2cccn2)c(F)c1)C1CCN(C(=O)c2ccco2)CC1	n	n
O=C(Nc1ccc(OC(F)(F)F)cc1)c1cc2ccccn2n1	n	8.91µM
Cc1cccc(Cn2c(NCCCO)nc3c2c(=O)n(C)c(=O)n3C)c1	n	n
COc1cc(C)ccc1Oc1ccc(NC(=O)c2ccc3c(c2)NC(=O)CS3)cn1	u	25.1µM
CSc1ccccc1C(=O)Nc1ccc(C(C)C)cc1	n	n
CCS(=O)CCSc1nc(-c2ccccc2)cc(-c2ccccc2)c1C#N (configuration not stated)	n	n
CNC(=O)c1ccccc1OCc1coc(-c2cccc(F)c2)n1	u	25µM
Cn1c(C(=O)Nc2cccc3ncccc23)c(Cl)c2ccccc21	n	n
Cc1ccc(C)c(-c2csc(Nc3ccc(S(N)(=O)=O)cc3)n2)c1	u	18µM
CCOc1cc(C2CC(=O)Nc3c(-c4ccc(OC)cc4)csc32)ccc1OCC(N)=O (configuration not stated)	12.6µM	8.91µM
Cc1ccc(NC(=O)Cc2coc3ccc(C(C)C)cc23)cc1Cl	u	n
Cc1ccc(CNS(=O)(=O)c2ccc(-c3cnc(C4CC4)o3)cc2)cc1	n	n
Cc1cc(C)c(NC(=O)COc2ncnc3ccccc23)c(C)c1	n	n
Cn1c(=O)c2c(nc(NCc3ccccc3)n2Cc2ccccc2)n(C)c1=O	n	n
CC(=O)c1c(C)[nH]c(C(=O)C(C)OC(=O)c2cc(Cl)ccc2F)c1C (configuration not stated)	n	n
O=C(O)CNS(=O)(=O)c1ccc(Br)cc1Cl	n	n
CCc1ccc(OCc2nnc(SCc3cc(=O)c4ccccc4[nH]3)n2CC)cc1	u	16µM
Cn1c(=O)c2c(ncn2Cc2cccc(OCC(F)(F)F)c2)n(C)c1=O	7.1µM	4.5µM
CCCC(=O)Nc1nnc(SCc2cc(=O)c3ccc(C)cc3[nH]2)s1	2.5µM	2µM
COCCCNc1nc2ccccc2nc1C(C#N)C(=O)OC (configuration not stated)	n	n
COc1ccc(/C=C\c2onc(C)c2S(=O)(=O)N2CCC(C(=O)Nc3ccc(F)cc3F)CC2)cc1	32µM	28µM
SMILES	FMDV FLuc	FMDV RLuc
CCN(CC)C(=O)CN(C1CCCCC1)S(=O)(=O)c1ccc(Br)cc1	n	n
O=C(Nc1ccccc1C(F)(F)F)c1cc2ccccn2n1	n	n
O=C(Nc1ccc(C23CC4CC(CC(C4)C2)C3)cc1)c1ccccc1Cl	n	n
CCN(Cc1cccs1)C(=O)CCl	n	n
COCCn1cnc2c1c(=O)n(CC(=O)Nc1ccc(OC(F)F)cc1)c(=O)n2Cc1ccccc1	n	n
N#Cc1ccc(CN2CCN(C(=O)C3CC=CCC3)CC2)cc1 (configuration not stated)	n	n
C=CCOc1cccc(NC(=O)c2ccncc2)c1	n	n
O=C1CC(c2ccc(Cl)cc2)CC2=C1C=Nc1ccccc1N2 (configuration not stated)	n	n
Nc1nccnc1C(=O)NCc1ccc(N2CCCCC2)nc1	u	5.6µM
CC(C)n1ncc2cc(NC(=O)c3cc(S(=O)(=O)N4CCCCC4)ccc3N3CCCC3)cnc21	n	n
Cc1ccc(S(=O)(=O)N(CC(=O)N2CCN(C)CC2)c2cccc(Br)c2)cc1	n	n
